IDE exosite inh: displaces the probe from the exo-site of human IDE | P14735 | AID 1259349 | z-score at 20 µM | purified IDE, FL-6b probe fluorescence polarization; hits give low values | 17,000 compounds, 6.3% hits;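 active = z-score of -3 or lower, meaning strong loss of probe binding signal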;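 note: His-tagged human IDE residues 42-1019 made in E. coli with 30 nM FL-6b probe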
Target sequence (P14735 42-1019 limits assumed): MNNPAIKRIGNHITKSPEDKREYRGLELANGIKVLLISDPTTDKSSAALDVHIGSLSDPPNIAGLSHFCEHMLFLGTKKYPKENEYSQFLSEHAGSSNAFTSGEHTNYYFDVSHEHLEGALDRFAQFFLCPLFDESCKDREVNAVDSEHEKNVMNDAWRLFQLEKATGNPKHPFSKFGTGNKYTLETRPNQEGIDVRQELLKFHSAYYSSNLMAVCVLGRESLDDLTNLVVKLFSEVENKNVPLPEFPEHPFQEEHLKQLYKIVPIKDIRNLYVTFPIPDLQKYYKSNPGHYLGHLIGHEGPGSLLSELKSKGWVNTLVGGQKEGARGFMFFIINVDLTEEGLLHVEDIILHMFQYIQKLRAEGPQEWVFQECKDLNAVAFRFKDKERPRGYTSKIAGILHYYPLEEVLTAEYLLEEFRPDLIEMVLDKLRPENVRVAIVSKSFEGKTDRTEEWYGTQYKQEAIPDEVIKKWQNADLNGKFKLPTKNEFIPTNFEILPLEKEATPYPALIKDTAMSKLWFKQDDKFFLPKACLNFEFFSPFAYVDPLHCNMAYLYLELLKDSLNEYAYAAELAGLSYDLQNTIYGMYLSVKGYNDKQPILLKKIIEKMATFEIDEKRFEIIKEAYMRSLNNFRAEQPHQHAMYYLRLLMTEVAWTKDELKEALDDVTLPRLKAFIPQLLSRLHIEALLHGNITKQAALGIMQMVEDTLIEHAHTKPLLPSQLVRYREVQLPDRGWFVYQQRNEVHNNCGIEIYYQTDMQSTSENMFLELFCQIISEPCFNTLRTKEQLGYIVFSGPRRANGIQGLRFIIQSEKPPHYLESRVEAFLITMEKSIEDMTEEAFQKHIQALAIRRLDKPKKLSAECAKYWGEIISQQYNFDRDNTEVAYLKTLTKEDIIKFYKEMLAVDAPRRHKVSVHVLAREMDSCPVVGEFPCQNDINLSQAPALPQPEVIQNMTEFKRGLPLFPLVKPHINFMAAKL
Numbers stand for hits; – = inactive. The entries come from a sample that favours hits as a whole.

SMILES | IDE exosite inh
N#C[C@@H]1[C@@H](c2ccc(C#Cc3ccccc3F)cc2)[C@@H](CO)N1C(=O)c1cccnc1 | –
CN(C)CC#Cc1ccc([C@H]2[C@@H](CO)N3CCCCN(C(=O)CN(C)C)C[C@H]23)cc1 | –
O=C(NC1CCCC1)N1CCCCN2[C@H](CO)[C@@H](c3ccc(/C=C/c4ccccc4)cc3)[C@H]2C1 | -4.2
Cn1cnc(S(=O)(=O)N[C@H]2CC[C@H](CC(=O)NCC3CCCCC3)O[C@H]2CO)c1 | –
CCC(=O)N1CC(=O)N2[C@H](CO)[C@@H](c3ccc(-c4ccc(C#N)cc4)cc3)[C@H]2C1 | –
CS(=O)(=O)N1CC(=O)N2[C@H](C1)[C@H](c1ccc(C#Cc3cccc(F)c3)cc1)[C@@H]2CO | -8.36
CS(=O)(=O)N1[C@H](C#N)[C@H](c2ccc(-c3ccccc3F)cc2)[C@H]1CO | –
CN(C)CC(=O)N1[C@@H](C#N)[C@@H](c2ccccc2-c2cccc(C(=O)N(C)C)c2)[C@@H]1CO | –
O=C(c1cccc(F)c1)N1CCCCN2[C@H](CO)[C@H](c3ccc(-c4ccccc4)cc3)[C@H]2C1 | –
CN(C)CC(=O)N1CCCCN2[C@@H](CO)[C@@H](c3ccc(-c4cncnc4)cc3)[C@@H]2C1 | –
CCC(=O)N1CCCCN2[C@H](CO)[C@H](c3ccc(/C=C/c4ccccc4)cc3)[C@@H]2C1 | -7.3
Cc1ccc(-c2ccc([C@@H]3[C@@H](CO)N4C(=O)CN(C(=O)c5ccccc5)C[C@H]34)cc2)cc1 | –
CS(=O)(=O)N1[C@H](C#N)[C@@H](c2ccc(-c3ccccc3F)cc2)[C@@H]1CO | -3
CCC(=O)N1CCCCN2[C@H](CO)[C@@H](c3ccc(C#Cc4ccccc4F)cc3)[C@@H]2C1 | -5.8
CCS(=O)(=O)N1CC(=O)N2[C@H](CO)[C@@H](c3ccc(C#Cc4ccc(F)cc4)cc3)[C@H]2C1 | –
OC[C@H]1[C@H](c2ccc(C#Cc3ccccc3)cc2)[C@@H]2CN(CC3CCOCC3)CCCCN12 | -3.58
CC(=O)N1CCCCN2[C@H](CO)[C@@H](c3ccc(-c4ccc(F)cc4)cc3)[C@@H]2C1 | –
O=C(CN1CCOCC1)N1CC[C@H]2[C@H](CO)Nc3ccc(-c4ccccc4F)cc3[C@H]21 | –
O=C(CN1CCOCC1)N1CCCCN2[C@H](C1)[C@@H](c1ccc(Br)cc1)[C@@H]2CO | –
COc1ccccc1NC(=O)N1[C@@H](C#N)[C@@H](c2ccccc2)[C@@H]1CO | –
CCCNC(=O)N[C@H]1C=C[C@@H](CC(=O)N2CCN(C)CC2)O[C@H]1CO | –
C/C=C/c1ccc(C2[C@H]3CNC[C@@H]2N3S(=O)(=O)c2cn(C)cn2)cc1 (stereo partly drawn) | –
OC[C@H]1[C@@H]2c3ccccc3NC[C@@H]2N1CC1CCOCC1 | –
COc1ccccc1-c1ccccc1[C@@H]1[C@H](C#N)N(C(=O)C2CCOCC2)[C@H]1CO | –
Cc1ccc(S(=O)(=O)N2C[C@@H](O)COC[C@H]3O[C@H](CC(=O)NCc4ccc5c(c4)OCO5)CC[C@@H]32)cc1 | –
SMILES | IDE exosite inh
O=C(Cc1ccccc1)N1CC(=O)N2[C@H](C1)[C@H](c1ccc(Br)cc1)[C@@H]2CO | –
OC[C@H]1[C@H](c2ccc(-c3ccc(F)cc3)cc2)[C@@H]2CN(Cc3ccncc3)CCCCN12 | –
O=C(NC1CCCCC1)N1CC(=O)N2[C@@H](CO)[C@@H](c3ccc(C4=CCCC4)cc3)[C@@H]2C1 | –
Cc1ccccc1-c1ccc([C@H]2[C@H]3CN(C(=O)Cc4ccccn4)CC(=O)N3[C@H]2CO)cc1 | -8.9
CS(=O)(=O)N1CC(=O)N2[C@H](CO)[C@@H](c3ccc(C#CCc4ccccc4)cc3)[C@H]2C1 | –
OC[C@H]1[C@H](c2ccc(C#CC3CCCC3)cc2)[C@@H]2CN(CCC(F)(F)F)CCCCN12 | –
CCC(=O)N1CCCCN2[C@H](CO)[C@H](c3ccc(-c4ccc(F)cc4)cc3)[C@H]2C1 | –
C/C=C/c1ccc([C@H]2[C@H](CO)N3C(=O)CN(C(=O)NC4CCCCC4)C[C@@H]23)cc1 | –
N#C[C@@H]1[C@H](c2ccc(-c3cccc(F)c3)cc2)[C@H](CO)N1C(=O)NC1CCCC1 | –
N#C[C@H]1[C@H](c2ccc(-c3ccc(F)cc3)cc2)[C@@H](CO)N1C(=O)Cc1ccccc1 | –
COc1ccccc1-c1ccc([C@@H]2[C@@H](CO)N3CCCCN(Cc4ccncc4)C[C@@H]23)cc1 | -6.78
O=C(C1CCOCC1)N1CC(=O)N2[C@@H](CO)[C@@H](c3ccc(-c4cccnc4)cc3)[C@@H]2C1 | –
N#C[C@H]1[C@@H](c2ccccc2-c2ccc(F)cc2)[C@H](CO)N1c1ncc(-c2ccccc2)s1 | –
CN(C)CC(=O)N1CCCCN2[C@H](C1)[C@H](c1ccc(/C=C/c3ccccc3)cc1)[C@@H]2CO | -7.3
CO[C@@H]1CN(C)C(=O)c2cc(NS(=O)(=O)CC(F)(F)F)ccc2OC[C@H](C)NC[C@@H]1C | –
CCC(=O)N1[C@H](CN(CC)C(=O)NC2CCCC2)[C@@H](c2ccccc2)[C@@H]1CO | –
C[C@@H]1CCCCO[C@@H](CN(C)CC2CCCCC2)[C@H](C)CN([C@H](C)CO)C(=O)c2cc(NS(C)(=O)=O)ccc2O1 | –
Cc1cccc(-c2ccc([C@H]3[C@H]4CN(C(=O)c5cccnc5)CCCCN4[C@H]3CO)cc2)c1 | –
CCCC#Cc1cnc2c(c1)C(=O)N([C@@H](C)CO)C[C@@H](C)[C@H](CN(C)C(=O)Nc1cc(F)ccc1F)O2 | –
COc1ccc(CN2CC3(CN(S(=O)(=O)c4ccc(C)cc4)C3)c3c([nH]c4cc(OC)ccc34)[C@H]2CO)cc1 | –
CO[C@@H](CN(C)Cc1ccc2c(c1)OCO2)[C@H](C)CN(C(=O)c1ccccc1)[C@H](C)CO | –
Cc1ccc(-c2ccc(C3[C@H]4CNC[C@@H]3N4S(=O)(=O)c3ccccc3)cc2)cc1 (stereo partly drawn) | –
CCC(=O)N1C[C@H]2[C@@H](c3ccccc31)[C@@H](CO)N2Cc1ccc(F)cc1 | –
O=C(C1CCC1)N1CC(=O)N2[C@H](C1)[C@H](c1ccc(C#CCc3ccccc3)cc1)[C@@H]2CO | -3
C/C=C/c1ccc([C@H]2[C@@H](CO)N3C(=O)CN(C(=O)CC4CC4)C[C@@H]23)cc1 | –
SMILES | IDE exosite inh
C[C@@H]1CCCCO[C@@H](CN(C)S(=O)(=O)c2ccc(F)cc2)[C@@H](C)CN([C@H](C)CO)C(=O)c2cc(NC(=O)CCCCCC(=O)Nc3ccccc3N)ccc2O1 | –
C[C@@H]1CN([C@H](C)CO)S(=O)(=O)c2ccc(-c3cccc(C#N)c3)cc2O[C@@H]1CN(C)C(=O)c1ccccc1 | –
COc1ccc(-c2ccc(C3[C@@H]4CN(Cc5ccccn5)C[C@H]3N4)cc2)cc1 (stereo partly drawn) | –
COc1ccc2c3c(n(C)c2c1)[C@H](CO)N(C(=O)c1ccc(F)cc1)CC31CCN(C)CC1 | –
O=C(Cc1ccccn1)N1CC(=O)N2[C@@H](CO)[C@@H](c3ccc(C#CC4CC4)cc3)[C@@H]2C1 | –
O=C(CN1CCOCC1)N1CCCCN2[C@H](CO)[C@@H](c3ccc(-c4ccccc4F)cc3)[C@@H]2C1 | -3.6
